This note sets out measurements from PubChem BioAssay AID485314 (National Center for Advancing Translational Sciences (NCATS), 2010).

Hit rate of the full screen: of about 340,000 compounds, about 4,500 (1.3%) were called active. A call without a number means that no potency is given here. About 5% were inconclusive and are not listed. Calls come from the whole dose curve; as a rule, active = well fitted inhibition curve with a large enough effect; inconclusive = small, poorly fitted or top-dose-only effect, or another doubt; inactive = no such curve, though single readings can be large or run the other way. The sample as a whole holds a higher share of actives than the screen did.
Potency is the fitted concentration of half-maximal effect.

The target in this assay is DNA polymerase beta (Homo sapiens) (UniProt P06746). The assay can be described thus: qHTS Assay for Inhibitors of DNA Polymerase Beta. The conditions noted are these: Pol beta primer extension/strand displacement, fluorescence kinetic; series mostly up to 114 µM. Summed up: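 Human Pol beta at 10 nM; strand-displacement substrate 50 nM final. Compound exposure 15 min at room temperature before start, reaction 10 min at room temperature.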
With `Cc1ccc(CCNC(=O)c2ccc(CNS(=O)(=O)c3ccc(C)cc3)cc2)cc1`, the Potency result is “inactive”.
Turning to `O=C(c1cc2c(s1)CCC2)N1CCN(c2ccccc2)CC1`, the Potency is 17.8 µM (active).
The result for `O=C(NCCc1ccco1)c1nn(Cc2ccccc2)c(=O)c2ccccc12` reads 44.7 µM (active).
With `CCc1cccc(C)c1NC(=O)CSc1nnc(-c2ccco2)n1N`, the Potency entry was “inactive”.
The result for `O=C(/C=C/c1ccco1)Nc1ccc(Oc2ccccc2)cc1` reads “inactive”.
The result for `Cc1ccc(C2c3[nH]c4ccccc4c3CCN2C(=O)c2cccc(C)c2)cc1` (stereo not given) reads “inactive”; that for `CCOc1ccc(-n2c(O)c(/C=N/Nc3nc(C)cc(C)n3)c3ccccc3c2=O)cc1`, “inactive”.
The result for `C=CC1C(OC2OC(CO)C(O)C(O)C2O)OC=C(C(=O)OC)C1CC1CC(=O)CC(CC(=O)CCc2ccc(O)cc2)O1` (stereo not given) reads “inactive”; that for `Cc1ccc(NC(=O)C(=O)NCc2ccco2)c(C)c1`, “inactive”.
Regarding `COc1ccc(CCNc2ncnc3c2cnn3-c2ccc(C)cc2)cc1`, the Potency entry was “inactive”.
The result for `Cc1ccc(N2NC(=O)/C(=C/C=C/c3ccco3)C2=O)cc1C` reads 35.5 µM (active); that for `CCOc1ccc(Nc2ncnc3scc(-c4ccc(OC)cc4)c23)cc1`, “inactive”.
The result for `CC(=O)c1ccc(NC(=O)CSc2nc(-c3ccccc3F)nc3c2c(=O)n(C)c(=O)n3C)cc1` reads “inactive”.
Consider `Cc1ccc(C2CCN(C(=O)c3cnn(-c4ccccc4Cl)c3C3CCN(C(=O)OC(C)(C)C)CC3)C2)cc1` (stereo not given), for which the Potency result is “inactive”.
The result for `CCOC(=O)c1ccc(-c2ccc(/C=C(\C#N)C(=O)Nc3ccc(C)cc3)o2)cc1` reads “inactive”; that for `Cc1csc2nc(COC(=O)c3ccccc3NC(=O)c3ccccc3Cl)cc(=O)n12`, “inactive”.
With `COc1ccc(N2CCN(S(=O)(=O)c3ccc(-c4coc(C)n4)cc3)CC2)cc1`, the Potency is 31.6 µM (active).
Consider `O=C(O)C(c1ccccc1)N1C(=O)/C(=C\c2ccc(-c3cccc(Cl)c3)o2)SC1=S` (stereo not given), for which the Potency is 50.1 µM (active).
As to `CCOc1ccc2[nH]c(C(=O)N/N=C/c3cccc(OC)c3OC)cc2c1`, the Potency entry was “inactive”.
With `COc1ccccc1/C=C/c1nc(C#N)c(NC(C)c2ccccc2)o1` (stereo not given), the Potency entry is “inactive”.
As to `CCOC(=O)c1c(NC(=O)COc2cc(C)ccc2C(C)C)sc(C)c1C`, the Potency entry is “inactive”.
On to `Cc1cccc(NC(=O)C2CCN(C(=O)NC3CCCCC3)CC2)c1`, for which the Potency result was “inactive”.
`CC(=O)Nc1cc(C(=O)NCc2ccc(F)cc2Cl)ccc1Sc1ccc(Cl)cc1`: the Potency entry was “inactive”.
`CCOc1ccc(Nc2nc(Cc3nnc(SCC(=O)NC4CCCC4)n3C)cs2)cc1`: the Potency result is “inactive”.
Take `CC(C)(C)c1ccc(C(=O)Nc2ccc3c(c2)CCCN3C(=O)c2cccs2)cc1`: the Potency result was “inactive”.
On to `Cc1ccc(N=C2NC(=O)/C(=C/C=C/c3ccco3)S2)cc1C`, for which the Potency was 10 µM (active).
On to `O=C(CSC(=S)N1CCOCC1)c1ccccc1`, for which the Potency entry is “inactive”.
Consider `CN(C)CCCn1c(-c2ccc(Cl)cc2)csc1=Nc1ccccc1`, for which the Potency result was “inactive”.
As for `Cc1c(CCNC(=O)c2ccc(C(F)(F)F)cc2)sc2nc(-c3ccc(F)cc3)nn12`, the Potency result was “inactive”.
The result for `S=c1[nH]nc(-c2cc(-c3ccsc3)n[nH]2)n1-c1ccccc1` reads “inactive”.
As to `Cc1cc(C(=O)N/N=C/c2ccc(O)c([N+](=O)[O-])c2)c(C)n1-c1ccc(F)cc1`, the Potency is 20 µM (active).
Turning to `Cc1nn(CC(=O)N/N=C/c2ccc(F)cc2)c(C)c1[N+](=O)[O-]`, the Potency result was “inactive”.
On to `Cc1cc(=O)n2[nH]c(-c3sccc3-n3c(C)ccc3C)cc2n1`, for which the Potency was 44.7 µM (active).
The result for `Cc1ccc(OCCn2c(CNc3ccccc3C)nc3ccccc32)cc1` reads “inactive”; that for `COc1ccc(N2CCN(C3=NS(=O)(=O)C(c4cccc(Br)c4)=C3C)CC2)cc1`, “inactive”.
The result for `NNC(=O)C1CCCn2c1nc1sc3c(c1c2=O)CCCC3` (stereo not given) reads “inactive”.
The result for `COc1cc(/C=N/NC(=O)c2cc(C)n(-c3ccc(F)cc3)c2C)cc(OC)c1O` reads “inactive”.
Consider `CC(C)c1ccc(OCC(=O)N(Cc2ccc(N(C)C)cc2)C2CCS(=O)(=O)C2)cc1` (stereo not given), for which the Potency result is “inactive”.
As for `COc1cccc(CNS(=O)(=O)c2ccc3c(c2)CC(C)N3C(C)=O)c1` (stereo not given), the Potency entry was “inactive”.
`O=C(/C=C/c1cn(CC(O)CN2CCc3ccccc32)c2ccccc12)c1ccc(Br)cc1` (stereo not given): the Potency result is “inactive”.
With `CCCCCOc1ccc(/C=C/C(=O)NCCc2nc3ccccc3[nH]2)cc1OC`, the Potency was 15.8 µM (active).
Regarding `CCc1cccc(OC2OC(CO)C(O)C(O)C2NC(C)=O)c1` (stereo not given), the Potency entry is “inactive”.
The result for `O=C(Nc1ccc(Oc2ccccc2)cc1)C1CCN(S(=O)(=O)c2ccc(Cl)cc2)CC1` reads “inactive”; that for `COCCCn1c(Cc2csc(Nc3cccc(Cl)c3)n2)nnc1SCC(=O)OC1CCCCC1`, 44.7 µM (active).
The result for `O=C(Cc1ccc(S(=O)(=O)N2CCCC2)s1)NC1CCCCCC1` reads 31.6 µM (active).
The result for `Cc1ccccc1-c1nnc(SCC(=O)NCc2ccc3c(c2)OCO3)n1C` reads “inactive”; that for `Cc1cccc(C(=O)c2cccc(C)c2)c1`, “inactive”.
As for `Cc1ccc(NC(=O)CSc2nc3c([nH]c4ccccc43)c(=O)n2-c2ccccc2)cc1Cl`, the Potency result is “inactive”.
The result for `Cc1ccc(C)c(N2CCN(C(c3ccccc3)c3nnc(-c4ccccc4)o3)CC2)c1` (stereo not given) reads “inactive”; that for `Cc1cccc(-c2nc(SCc3ccc(Br)cc3)n3[nH]c(=O)cc3n2)c1`, “inactive”.
The result for `N#Cc1c(-c2ccccc2)nc(SCc2cccc(C(F)(F)F)c2)[nH]c1=O` reads 79.4 µM (active).
The result for `O=C(O)c1ccc(Nc2nc(-c3ccccc3)c3cc(Br)ccc3n2)cc1` reads “inactive”.
Turning to `CCC(=O)N1CCc2cc(S(=O)(=O)NC(CC(C)C)C(=O)NCCc3cccc(C)c3)ccc21` (stereo not given), the Potency result is “inactive”.
In the case of `CC(C)(C)c1ccc(OCC(=O)N2CCC(c3nc4ccccc4s3)CC2)cc1`, the Potency result was “inactive”.
Consider `Cc1ccc(C)c(N2CCN(C(=O)Cn3nc(C)c4sc5ccccc5c4c3=O)CC2)c1`, for which the Potency entry was “inactive”.
The result for `Cc1cc(/C=C2\SC(=O)N(C)C2=O)c(C)n1-c1cccc(C(=O)O)c1` reads 28.2 µM (active); that for `Cc1ccc(NC(=O)CCCn2c(=O)c3cccn3c3ccccc32)cc1Cl`, “inactive”; that for `CCOc1ccc(-n2c(C)nc3c(cnn3-c3ccc(C)cc3)c2=O)cc1`, “inactive”.
For the compound `O=C(COC(=O)C12CC3CC(CC(C3)C1)C2)NCc1ccco1`, the Potency was 14.1 µM (active).
The result for `C/C(=N\Nc1ccc(S(N)(=O)=O)cc1[N+](=O)[O-])c1cccs1` reads 11.2 µM (active).
The result for `O=S(=O)(c1ccccc1)c1nc(-c2ccc(Cl)cc2Cl)oc1N1CCCCC1` reads “inactive”.
The result for `NS(=O)(=O)c1ccc(NC(=S)Nc2ccc(Br)c(Cl)c2)cc1` reads “inactive”; that for `Cc1cc(C)c(/C=C/c2onc(C)c2S(=O)(=O)N2CCC(C(=O)Nc3ccc(Cl)cc3C)CC2)c(C)c1`, “inactive”; that for `Cc1cccc(-n2ccnc2SCC(=O)Nc2cccc3ccccc23)c1C`, “inactive”.
Turning to `Cc1nnc(C)n1-c1ccc(C(=O)Nc2cccc(Br)c2)cc1`, the Potency result is “inactive”.
With `Cc1cccc(C(=O)OCC(=O)Nc2ccc(F)cc2)c1`, the Potency entry is “inactive”.
Take `CCC(c1nnnn1C1CCCC1)N1CCN(C(=O)c2ccco2)CC1` (stereo not given): the Potency was 44.7 µM (active).
Regarding `COc1ccc(/C=N\NC(=O)c2sc(N)nc2C)cc1OC`, the Potency is 17.8 µM (active).
With `O=C1Cc2cc(S(=O)(=O)Nc3ccc(OC(F)(F)F)cc3)cc3c2N1CCC3`, the Potency entry is “inactive”.
The result for `O=C(NC1CCCCC1)C1CCCN(S(=O)(=O)c2ccc(Br)s2)C1` (stereo not given) reads “inactive”; that for `CCCCOc1ccc(CN2C(=O)C(=O)c3cc(Br)cc(C)c32)cc1OC`, “inactive”.
As for `COc1ccc(CNC(=O)c2ccc(NC(=O)N3CC4CCCN4c4ccccc43)cc2)cc1` (stereo not given), the Potency entry is “inactive”.
`Cc1ccc(/C=C/C(=O)Nc2ccc([N+](=O)[O-])c(NC(=O)/C=C/c3ccc(C)o3)c2)o1`: the Potency was 11.2 µM (active).
The result for `CCCCn1c(CNC(=O)C23CC4CC(CC(C4)C2)C3)nnc1SCC(=O)Nc1ccc(C)cc1` reads “inactive”.
The result for `CC(C)c1ccc(Cn2c(COc3ccccc3)nc3ccccc32)cc1` reads “inactive”.
Consider `COc1ccc(S(=O)(=O)N(CCCN2CCCC2=O)Cc2cc3c(C)ccc(C)c3[nH]c2=O)cc1`, for which the Potency was 89.1 µM (active).
The result for `COc1ccccc1N1CC(C(=O)Nc2nnc(SCC(=O)NCC3CCCO3)s2)CC1=O` (stereo not given) reads “inactive”.
The result for `CC(C)(C)C1CCC(=NNC(=O)c2cc(-c3ccccc3)n[nH]2)CC1` (stereo not given) reads “inactive”.
The result for `O=C(CSc1nc2ccccc2o1)N/N=C/c1ccccc1C(=O)O` reads “inactive”; that for `Cc1cccc(Cn2c(CN3CCC(C(=O)NCc4ccccc4Cl)CC3)cc3ccccc32)c1`, “inactive”.
On to `CCCOc1ccc(C2c3c(-c4ccccc4O)n[nH]c3C(=O)N2Cc2cccnc2)cc1` (stereo not given), for which the Potency entry is “inactive”.
Turning to `O=C(N/N=C/c1ccco1)c1csc2c1CCCC2`, the Potency result is “inactive”.
As for `C/C(=N\Nc1ncc(Cl)cc1Cl)c1cccs1`, the Potency result was “inactive”.
For the compound `CCOc1cccc(NC(=O)CSc2ncc(-c3ccc(Cl)cc3)[nH]2)c1`, the Potency result was “inactive”.
The result for `CCCn1ccc2c(OCC(=O)NCc3ccc(F)cc3)cccc2c1=O` reads “inactive”; that for `CCCn1c(NCc2ccc(N(CC)CC)cc2)nc2ccccc21`, “inactive”.
The result for `CCOc1cccc(-c2nn3c(-c4ccccn4)nnc3s2)c1` reads “inactive”; that for `Cc1ccccc1-c1nc(CS(=O)(=O)CC(=O)Nc2cc(Cl)cc(Cl)c2)c(C)o1`, “inactive”; that for `COc1cc2ccccc2cc1C(=O)Nc1cccc(-c2nc3ccccc3o2)c1`, “inactive”.
The result for `Cc1ccc(C(=O)Oc2coc(CSc3nnc(NC(=O)c4cccs4)s3)cc2=O)cc1C` reads 20 µM (active).
Take `Cc1ccc(Cn2c(C)nc3c(c2=O)c2nc4ccccc4nc2n3Cc2ccco2)cc1`: the Potency was 10 µM (active).
The result for `Clc1cccc(-c2nc3nc4ccccc4nc3n2Cc2ccco2)c1` reads “inactive”; that for `COc1cc2c(C(=O)O)c(C)n(C)c2c2ccccc12`, “inactive”; that for `Cc1ccc(-c2ccc(CCC(=O)O)n2-c2ccc(C(N)=O)cc2)cc1`, “inactive”.
In the case of `Cc1ccc(OCC(=O)Nc2ccc(Cl)c(-c3nc4ccccc4[nH]3)c2)cc1C`, the Potency result is “inactive”.
The result for `COc1ccccc1NC(=O)COC(=O)Cc1ccc(S(=O)(=O)N2CCCCC2)s1` reads “inactive”.
On to `CC(=O)NC1C(Oc2ccc(C)cc2)OC2COC(c3ccco3)OC2C1O` (stereo not given), for which the Potency result is “inactive”.
The result for `O=C(/C=C/c1ccccc1)N1CCN(Cc2cc(=O)n3nc(-c4ccccc4F)sc3n2)CC1` reads “inactive”.
The result for `Cc1ccc2nc(-c3ccncc3)cc(C(=O)Nc3ccc4c(c3)OCCO4)c2c1` reads “inactive”; that for `CCOC(=O)c1c(NC(=O)c2ccc(S(=O)(=O)N3CCCC(C)C3)cc2)sc2c1CCN(C(C)C)C2` (stereo not given), “inactive”.
